Compounds with a hit are over-represented: about 2.7% of the library has one in this group of screens.
FAS TE block – FAS thioesterase (human) inhibition; P49327; 360,000 compounds, 0.67% hits; inhibition, % at 15 µM; recombinant FAS-TE, OMFH fluorogenic substrate, fluorescence endpoint;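 active = compounds whose normalised, plate-corrected inhibition of enzyme fluorescence in the single-dose primary screen is 50% or more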
PfGluPho inh – PfG6PD (Plasmodium falciparum) enzyme inhibition | PfGluPho enzyme, NADPH resazurin-diaphorase fluorescence | inhibition, % at 20 µM | 350,000 compounds, 0.78% hits | AID 504690;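 active = inhibition reaching at least a set limit at 20 µM in the primary screen, cut at about 59% in these data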
proKLK7 act – activators of human kallikrein-7 zymogen | P49862 | purified proKLK7, EDANS-DABCYL substrate fluorescence; 100% is mature enzyme control, 0% vehicle | activation, % at 7 µM | 370,000 compounds, 0.9% hits | AID 652039;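 active = activation above the mean of all tested compounds plus 3 SD, computed per campaign excluding outliers beyond control limits, cut at about 13% in these data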
Neddylation inh – cullin neddylation inhibition; TR-FRET cullin neddylation, biochemical; calls only at 25 µM; 360,000 compounds, 0.58% hits; AID 651699; in the data active = inhibition above about 36%
Target sequence (P61081 whole entry, looked up): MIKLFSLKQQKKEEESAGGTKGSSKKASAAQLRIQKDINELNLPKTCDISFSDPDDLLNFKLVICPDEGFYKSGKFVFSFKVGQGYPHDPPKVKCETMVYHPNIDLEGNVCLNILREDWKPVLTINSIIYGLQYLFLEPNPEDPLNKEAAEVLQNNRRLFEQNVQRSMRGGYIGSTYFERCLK
Target sequence (Q13564 whole entry, looked up): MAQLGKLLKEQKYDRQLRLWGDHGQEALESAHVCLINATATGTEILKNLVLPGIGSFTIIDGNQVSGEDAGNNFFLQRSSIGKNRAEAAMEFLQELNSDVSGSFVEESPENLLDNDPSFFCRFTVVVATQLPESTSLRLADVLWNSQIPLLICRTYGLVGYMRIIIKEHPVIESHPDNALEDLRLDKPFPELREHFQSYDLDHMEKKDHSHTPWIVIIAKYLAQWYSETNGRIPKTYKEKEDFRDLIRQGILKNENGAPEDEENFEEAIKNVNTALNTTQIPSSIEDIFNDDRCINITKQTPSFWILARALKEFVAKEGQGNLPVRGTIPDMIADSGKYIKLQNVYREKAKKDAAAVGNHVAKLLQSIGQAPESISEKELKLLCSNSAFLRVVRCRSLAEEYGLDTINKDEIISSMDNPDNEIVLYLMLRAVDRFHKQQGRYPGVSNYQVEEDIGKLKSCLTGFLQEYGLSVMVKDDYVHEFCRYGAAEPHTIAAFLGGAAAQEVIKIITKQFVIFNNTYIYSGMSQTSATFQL
proKLK7 act conf – confirmation of human kallikrein-7 zymogen activators. purified proKLK7, EDANS-DABCYL substrate fluorescence; scaled: vehicle 0, mature enzyme 100. AID 686949. shares compounds with proKLK7 act. activation, % at 7 µM. 3,200 compounds, 68% hits;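 active = activation, as change over the incubation, above the mean of all tested compounds plus 3 SD, cut at about 13% in these data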
EDANS-DABCYL int – counter-screen for kallikrein-7 activators: EDANS-DABCYL optical interference. AID 686952. 3,200 compounds, 80% hits. activation, % at 7 µM. shares compounds with proKLK7 act. EDANS-DABCYL substrate fluorescence interference, no enzyme, 4 h; solvent 0%, active enzyme control 100%;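 active = activation above the all-compound mean plus 3 SD, ignoring values outside control-based bounds, cut at about 4.8% in these data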;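 also: value is the 4 h activation minus the activation read at time zero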
Hits are given with their value; . = inactive; / = no result given; + = active, no number.

SMILES | FAS TE block | PfGluPho inh | proKLK7 act | Neddylation inh | proKLK7 act conf | EDANS-DABCYL int
Nc1nc(Nc2ccccc2)nc(NCc2ccco2)c1[N+](=O)[O-] | . | . | . | . | / | /
CC1(C)CC(=O)C=C(Nc2ccccc2NC(=O)c2cccc(F)c2F)C1 | / | / | . | / | / | /
COc1ccc(-c2c(C)oc3c(CN4CCOCC4)c(O)ccc3c2=O)cc1OC | . | . | . | / | / | /
COc1cc2c(cc1OC)C(C)=NCC2 | . | . | 115.3 | / | 61.8 | 77.0
CC(=O)c1ccc(-c2cc(C(C)=O)c3n(c2=O)CCC3)cc1 | / | / | 44 | / | 61 | 74
O=C(c1cc(-c2ccco2)nc2ccccc12)N1CCCC(C(F)(F)F)C1 (stereo unspecified) | . | . | 47.7 | + | 66.5 | 66.5
CCOc1ccccc1NC(=O)c1ccc2[nH]c(C)c(C)c2c1 | . | . | . | . | / | /
CCOc1ccccc1Oc1c(C)oc2c(CN3CCN(C)CC3)c(O)ccc2c1=O | . | . | 77 | / | 77 | 74
COC(=O)C1=C(C)N(CCCC(=O)O)C(=O)NC1c1cc2c(cc1[N+](=O)[O-])OCO2 (stereo unspecified) | . | . | 13 | . | 13 | 14
C[C@]12c3[nH]c4cc(-c5ccco5)ccc4c3CCN1C(=O)[C@@H](CC(=O)NCC13CC4CC(CC(C4)C1)C3)C[C@@H]2C(=O)N1CCCCC1 | . | . | . | / | / | /
C[C@@]12C(=O)Nc3ccc(F)cc3C(=O)N1[C@H]1c3ccccc3OC[C@@H]1[C@@H]2c1ccccc1 | . | . | / | . | / | /
Cc1c(C)c2c(OCC(=O)N3CCC[C@H]3C(=O)O)cc3c(c2oc1=O)CCC(C)(C)O3 | . | . | 71 | . | 71 | 70
CCCN1C(=O)c2ccccc2NC1c1ccc(Cl)cc1 (stereo unspecified) | . | . | 16 | / | . | 7.0
CCCC(=O)Nc1ccc2c(c1)C(=O)N(C)[C@H]1CC[C@@H](CC(=O)OC)O[C@@H]1CO2 | / | / | . | / | / | /
Cc1cc(C(=O)OCCCN(C)C2CN(Cc3cn(Cc4ccccc4C(F)(F)F)nn3)S(=O)(=O)C2)no1 (stereo unspecified) | / | / | . | / | / | /
CCOC(=O)CNc1c(-c2ccc(F)cc2)nc2cnccn12 | . | . | 65.4 | / | 63.0 | 64.6
CCOC(=O)[C@@]12CCCC3=C1N(CCC3)C(=O)[C@H]2CC(=O)NCc1cccc(C(F)(F)F)c1 | / | / | . | / | / | /
COc1ccc(C(=O)Nc2ccc(NC(=O)c3ccco3)c(Cl)c2)cc1OC | . | . | 16 | . | . | .
COC(=O)c1ccc(C(=O)OC)c(NC(=O)Oc2ccccc2)c1 | . | . | 38.3 | . | 74.9 | 75.0
CCCC1CCC2(CCC(=O)N2CCSc2ccccc2)CC1 (stereo unspecified) | / | / | . | / | / | /
CCn1c(SCC(=O)Nc2cccc(NC(C)=O)c2)nnc1-c1ccco1 | . | . | . | . | / | /
COc1cc2c(cc1OC)C(C)=NC1(CCCCC1)C2 | . | . | 101.0 | / | 61.1 | 65.6
COC(=O)c1scc2c(=O)cc(C(F)(F)F)[nH]c12 | . | . | 59 | / | 76 | 83
Nc1nc(N)c2nc(-c3ccccc3)c(N)nc2n1 | . | . | 59.8 | . | 67.0 | 73.7
CN(Cc1ccccc1)C(=O)c1cnc(Cc2c[nH]c3ccccc23)c(I)c1 | . | / | . | . | / | /
SMILES | FAS TE block | PfGluPho inh | proKLK7 act | Neddylation inh | proKLK7 act conf | EDANS-DABCYL int
COc1cccc(Oc2coc3c(CN4CCOCC4)c(O)ccc3c2=O)c1 | . | . | 181 | / | 64 | 61
CC(=O)c1c(C)nc2nonc2c1N | . | . | 15.8 | . | 32.8 | 37.8
C[C@@H]1ON(C)[C@H]2C[C@H]3c4[nH]c5ccccc5c4CCN3C(=O)[C@@H]12 | . | . | 15 | / | . | .
O=c1c2cc(N3CCOCC3)ccc2[nH]c(=S)n1Cc1ccccc1Cl | . | . | . | . | / | /
CCc1ccc(/C=C2\Oc3c(ccc(O)c3CN3CCN(CCO)CC3)C2=O)cc1 | . | . | 28.4 | . | . | 6.5
CC(C)c1cc(C(=O)N(C2CCCCC2)C2CCCCC2)no1 | / | / | . | / | / | /
O=C(CSc1nnc(-c2ccccc2)n1-c1ccccc1)Nc1cccc2ccccc12 | / | / | . | / | / | /
O=C(CC(SCc1ccco1)c1ccc(O)cc1)c1cccs1 (stereo unspecified) | . | . | 25.1 | . | 15.7 | 14.1
COC(=O)CCC(=O)OC1(C)C(=O)C2=CN(CCc3c[nH]c4ccccc34)C(c3ccc(OC)cc3)=CC2=C(Br)C1=O (stereo unspecified) | . | . | / | . | / | /
Nc1cccc2c1C(=O)N(C(=O)c1cccc(S(=O)(=O)N3CCCC3)c1)C2=O | . | . | 32.0 | / | 189.6 | 196.0
CC(C)(C)c1ccc(-c2nnc(SCC(=O)Nc3ccc4cn[nH]c4c3)n2-c2ccc(Cl)cc2)cc1 | / | / | . | / | / | /
CCOC(=O)Cc1ccc(NC(=O)c2cccc([N+](=O)[O-])c2)cc1 | . | . | . | . | / | /
